Among the data in PubChem BioAssay AID492960 (National Center for Advancing Translational Sciences (NCATS), 2010) are Potency values, retold here.

Records with an inconclusive call do not appear. A call without a number means that no potency is given here. Activity calls are given as the source filed them. Calls follow the shape of the dose curve; as a rule, active = well fitted curve in the direction sought with a large enough effect; inconclusive = small, poorly fitted or top-dose-only effect, or effect the other way, or another doubt; inactive = no such curve, though single readings can be large or run the other way.

A short description of the test: Secondary Assay for lipid storage modulators: HepG2 cell LDSA assay for probe SAR. The settings on record: HepG2 lipid droplet BODIPY, laser-scanning cytometry, 18-24 h; series mostly up to 46.1 µM. The text has this:
NIH Molecular Libraries Probe Production Centers Network [MLPCN] NIH Chemical Genomics Center [NCGC] MLPCN Grant: 1 R03 MH085686-01 Assay Submitter (PI): Beller, Mathias; Max-Planck-Institut fur Biophysikalische Chemie NCGC Assay Overview: Storing lipids as a reservoir for energy or the anabolism of elementary metabolites is a common feature of probably all cells and is conserved from bacteria to humans. The universal cellular lipid storage organelle is the so-called lipid storage droplet (LD). Although ubiquitous, LDs share a simple structure composed of a hydrophobic core that harbors the storage lipids, which is shielded by a droplet-specific phospholipid monolayer to which proteins are attached. The current model of LD biogenesis involves an incorporation of the lipid core into the membrane leaflets of the endoplasmic reticulum (ER) followed by a subsequent budding-like maturation of a LD, which ultimately pinches off. Once released, LD volume can increase by localized lipogenesis or fusion of existing droplet. Storage lipids are re-mobilized enzymatically by lipase activity. Lipase regulation in the adipocyte is heavily studied and involves multiple components including catecholamine signaling, the LD-associated proteins Perilipin and comparative gene identification (CGI-58) and at least two lipases named hormone sensitive lipase (HSL) and adipocyte triglyceride lipase (ATGL). LD regulation outside of the adipocyte is poorly understood and only few components are known. However, there is an urgent need to learn more about ectopic fat depots as mislocalized storage of lipids, for example in the liver or muscle, is an eminent health problem associated with insulin resistance or the metabolic syndrome.
NCGC Assay Protocol Summary: The assay was performed with HepG2 cells, using an oleic acid feeding protocol similar to the S3 assay. We dispensed 4 uL of cells to give 700 cells/well into Greiner bio-one 1,536-well plates (black walled, clear bottom). Triacsin C (Sigma-Aldrich T-4540), an inhibitor of long-chain fatty acyl CoA synthetase that blocks synthesis of triglycerides, was used as a positive control for lipid under-storage using a final concentration of 20 uM. The orexin antagonist, SB408124 - previously identified to stimulate lipid over-storage, was used as a positive control for lipid over-storage using a final concentration of 20 uM. A total of 23 nL of compound solution of different concentrations were transferred to the assay plates using a Kalypsys pin tool equipped with a 1,536-pin array containing 10-nL slotted pins (FP1S10, 0.457-mm diameter, 50.8 mm long; V&P Scientific). One microliter of oleic acid was added (400 uM final concentration), and the plate was lidded with stainless steel rubber gasket lined lids containing pinholes. After 18-24 h incubation at […] and 95% humidity, 4 uL of the dyes BODIPY 493/503 (Molecular Probes) and the Cell Tracker Red CMTPX dye (Molecular Probes) were added to the wells to stain lipid droplets and enumerate cell number, respectively. Fluorescence was detected by excitation of the fluorophores with a 488-nm laser on an Acumen Explorer (TTP Lab Tech). The total intensity in channel 2 (500-530 nm) reflected lipid droplet accumulation. Cells were detected using channel 3 (575-640 nm) with 5-um width and 100-um depth filters. The ratio of the number of objects in PMT channel 2 over the number of objects in PMT channel 3 was also calculated. Percent activity was computed relative to an internal control (100% inhibited lipid droplet deposition due to the presence of 20 uM Triacsin C), which was added to 32 wells/plate.
As for `CCOc1ccc(CCNC(=O)c2cc3sc(CC)cc3n2C)cc1OCC`, the Potency entry is “inactive”. Take `O=C(NC1CCCc2c1cnn2-c1ccc(F)cc1F)c1cnon1` (stereo unspecified): the Potency result was “inactive”. For the compound `CCOc1ccc(CCNC(=O)c2ccccn2)cc1OCC`, the Potency result is “inactive”. With `CCOc1ccc(CCNC(=O)c2cc3sccc3n2Cc2ccc(-n3cncn3)cc2)cc1OCC` the entry was “inactive”; with `O=C(NC1CCCc2c1cnn2-c1ccc(F)cc1F)c1ccccn1` (stereo unspecified), “inactive”. On to `O=C(Nc1ccccc1-c1cn2c(CN3CCNCC3)csc2n1)c1cnc2ccccc2n1`, for which the Potency was 11.2 µM (active).

Turning to `O=C(NC1CCCc2c1cnn2-c1ccc(F)cc1F)c1cccc(=O)[nH]1` (stereo unspecified), the Potency result is “inactive”. Consider `CCOc1ccc(CCNC(=O)c2cc3sccc3n2Cc2ccc(Cl)c(F)c2)cc1OCC`, for which the Potency entry is “inactive”. With `COc1ccc(-c2cnc(SCC(=O)Nc3nc(C)cs3)n2-c2ccccc2)cc1` the entry was “inactive”; with `CCOc1ccc(CCNC(=O)c2cc3sccc3n2Cc2cccc(C)c2)cc1OCC`, “inactive”. For the compound `Cc1ccc(-c2cnc(SCC(=O)Nc3nc(C)cs3)n2Cc2ccco2)cc1`, the Potency entry is “inactive”. For the compound `Cc1cc2c(cc1C1(c3ccc(C(=O)O)cc3)CC1)C(C)(C)CCC2(C)C`, the Potency result was “inactive”. With `CCOC(=O)C1CCN(C(=O)C2(NC(=O)Nc3ccccc3Cl)CC2)CC1`, the Potency result is “inactive”. As for `O=C(NCCc1ccc2c(c1)OCO2)c1cc2sccc2n1Cc1ccccc1`, the Potency entry is “inactive”. As to `CCOc1ccc(CCNC(=O)c2cc3sccc3n2CC=C(C)C)cc1OCC`, the Potency result is “inactive”. Regarding `O=C(NC1CCCc2c1cnn2-c1ccc(F)cc1F)c1ccc(C2(C(F)(F)F)N=N2)cc1` (stereo unspecified), the Potency entry is “inactive”.

For the compound `O=C(NC1CCCCC1)NC1(C(=O)N2CCCC2)CCCCC1`, the Potency result was “inactive”. As to `CCn1c(C(=O)NCCc2ccc(OC)c(OC)c2)cc2sccc21`, the Potency entry is “inactive”.

As to `COc1ccc(CCNC(=O)c2cc3sccc3n2Cc2ccc(Cl)cc2)cc1OC`, the Potency result is “inactive”. Next, `CC1(C)CCC(c2ccc(Cl)cc2)=C(CN2CCN(c3ccc(C(=O)NS(=O)(=O)c4ccc(N[C@H](CCN5CCOCC5)CSc5ccccc5)c(S(=O)(=O)C(F)(F)F)c4)cc3)CC2)C1`: “inactive”; `CCOc1ccc(CCNC(=O)C2COc3ccccc3O2)cc1OCC` (stereo unspecified): “inactive”. As for `O=C(c1cc2sccc2n1Cc1ccccc1)N(CCc1ccc(O)c(O)c1)Cc1ccccc1`, the Potency entry was “inactive”. Next, `CCOc1ccc(CCNC(=O)c2cc3ccccc3n2C)cc1OCC`: “inactive”.

In the case of `CCn1c(-c2ccc(C)cc2)cnc1SCC(=O)Nc1nc(C)cs1`, the Potency result was “inactive”. As to `CCOC(=O)C1CCN(C(=O)C2(NC(=O)NCc3ccccc3)CCCCC2)CC1`, the Potency entry was “inactive”. Next, `CCOc1ccc(CCNC(=O)c2cc3sccc3[nH]2)cc1OCC`: “inactive”.

In the case of `O=C(O)c1cccc(-c2noc(-c3ccccc3F)n2)c1`, the Potency result is “inactive”.

Take `CCOc1ccc(CCNC(=O)c2cc3ccccc3o2)cc1OCC`: the Potency result is “inactive”. Turning to `CCOc1ccc(CCNC(=O)c2cccs2)cc1OCC`, the Potency entry is “inactive”. For the compound `CCOc1ccc(CCNC(=O)c2cc3sccc3n2C)cc1OCC`, the Potency is 25 µM (active). Regarding `CCOC(=O)C1CCN(C(=O)C2(NC(=O)Nc3ccccc3Cl)CCC2)CC1`, the Potency entry was “inactive”.
